In the library only some 1.3% were active in any assay of this set; here they are far more common.
MEX-5 binding: C. elegans MEX-5 TCR-2 RNA binding activity; Q9XUB2; MEX-5/FITC-TCR2 RNA binding, fluorescence polarization; stronger effect = lower value; activity score (negative = inhibition of binding), % at 10 µM; hit rate 0.38% among 300,000; AID 1832;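 active means inhibition past about -25% in most replicates, and total fluorescence under double the plate's negative control median, limit read from the data; inconclusive means replicates evenly split on the limit, or fluorescence at least double controls; inactive means too little inhibition in most replicates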;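 further: 0% = DMSO and -100% = 5 µM competing unlabeled TCR2 RNA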
EBV gp42 inh: blocks Epstein-Barr virus glycoprotein 42 binding; Q1HVG2; Fluorescence polarization binding assay, mP read-out; hit rate 0.42% among 220,000; inhibition, % (tested at 21.74 µM); in the data active means inhibition above about 50%
BCLXL inh: Bcl-xL (human) inhibition. GST-Bcl-xL / FITC-Bim BH3 peptide fluorescence polarization. inhibition, % at 10.9 µM. hit rate 0.7% among 320,000;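 active means inhibition above the mean of all tested compounds plus 3 SD, cutoff set per campaign, cut at about 30% in these data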;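 further: 0% = DMSO wells and 100% = unlabeled Bim-BH3 peptide competitor; inhibitors lower millipolarization by displacing the labeled peptide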
GLD-1 TGE inh: GLD-1-TGE RNA interaction inhibition (C. elegans); Q17339; purified GLD-1 + fluorescein TGE RNA, fluorescence polarization; inhibition, % at 5.96 µM; hit rate 0.44% among 320,000;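 active means percent inhibition above a per-plate cutoff, the plate mean of test compounds plus 3 SD, cut at about 30% in these data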;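 further: 0% = DMSO wells with GLD-1 and probe and 100% = wells lacking GLD-1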
Target sequence (Q17339 whole entry, looked up): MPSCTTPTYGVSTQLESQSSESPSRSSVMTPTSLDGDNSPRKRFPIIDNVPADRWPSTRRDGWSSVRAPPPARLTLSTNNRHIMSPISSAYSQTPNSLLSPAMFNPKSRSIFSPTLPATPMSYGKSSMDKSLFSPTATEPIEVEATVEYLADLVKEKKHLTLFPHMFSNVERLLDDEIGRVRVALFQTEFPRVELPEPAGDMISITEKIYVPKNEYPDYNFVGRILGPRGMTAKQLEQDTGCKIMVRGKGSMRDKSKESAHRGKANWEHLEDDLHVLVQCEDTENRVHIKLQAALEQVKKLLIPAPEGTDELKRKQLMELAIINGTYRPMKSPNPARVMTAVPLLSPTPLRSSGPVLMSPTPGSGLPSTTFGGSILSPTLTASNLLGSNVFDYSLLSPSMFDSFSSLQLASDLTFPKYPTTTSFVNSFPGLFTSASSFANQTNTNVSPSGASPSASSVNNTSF
E coli Lon inh: inhibits E. coli Lon protease. inhibition, % at 7.94 µM. hit rate 0.42% among 360,000. purified E. coli Lon protease, fluorescence polarization. P0A9M0; in the data active means inhibition above about 13%, passing the limit was not always enough;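 further: 0% = enzyme with probe and DMSO and 100% = no enzyme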
eLon confirm: confirmation of E. coli Lon protease inhibitors | hit rate 31% among 1,400 | purified E. coli Lon, fluorescence polarization | inhibition, % at 7.94 µM | shares compounds with E coli Lon inh; in the data active means inhibition above about 16%;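 further: 0% = enzyme with probe and DMSO and 100% = no enzyme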
* hit, by the source's call; ? = inconclusive; nt = no result shown; + = active, no number.

SMILES | MEX-5 binding | EBV gp42 inh | BCLXL inh | GLD-1 TGE inh | E coli Lon inh | eLon confirm
O=S(=O)(c1ccc2c(c1)OCCO2)N1CCC(n2nnc3cc(F)ccc32)CC1 | 0 | -9 | 5 | 5 | -2 | nt
O=C1c2ccccc2C(=O)N1c1ccc(Cl)cc1 | -4 | -12 | 2 | -1 | nt | nt
O=C(O)c1ccc(-n2c(/C=C/c3cccc([N+](=O)[O-])c3)nc3ccccc3c2=O)cc1 | 0 | nt | 0 | -10 | 2 | nt
CC(=O)Nc1cc(-c2ccccc2N(C)C)cn2c(-c3cccc(C(F)(F)F)c3)cnc12 | nt | nt | nt | nt | + | 9
CC(=O)/C(C[N+]1(C)CCCCC1)=N\O | 2 | -21 | -5 | 3 | 23* | -2
O=[N+]([O-])c1cccc(-c2ccc(C(=S)N3CCOCC3)o2)c1 | -2 | -10 | 5 | 1 | -2 | nt
CC(C)c1cc(C(=O)N2CCCC(C(=O)c3ccc4ccccc4c3)C2)on1 (configuration not stated) | 0 | -10 | 4 | 5 | 1 | nt
COc1ccc(C=C2NC(=S)NC2=O)cc1 | nt | nt | nt | nt | -2 | nt
CC(NCCC(Cc1ccccc1)c1ccco1)c1ccccc1 (configuration not stated) | 0 | -13 | 8 | 5 | 18* | 12
Cc1ccc(-c2nnn(CC(=O)N(c3ccc(F)cc3)C(C(=O)NC3CCCC3)c3ccncc3)n2)o1 (configuration not stated) | -1 | nt | 0 | -3 | 18* | -13
CC(=O)Nc1nc(C)c(Oc2ccccc2)c(=O)[nH]1 | -2 | -14 | 4 | 1 | 23* | -7
COc1ccc(CN2CCNC(=O)C2CC(=O)NCc2csc(C)n2)c(F)c1 (configuration not stated) | -1 | nt | 18 | 14 | 19* | 4
N#Cc1ccccc1NC(=O)COC(=O)CCc1ccccc1 | 0 | nt | 4 | 3 | -2 | nt
COc1ccccc1N1CCN(C(=O)c2ccc(N3CCCCS3(=O)=O)cc2)CC1 | -1 | nt | 0 | 1 | 10 | nt
CC(Sc1ncccn1)C(=O)NC1CCCC1 (configuration not stated) | nt | nt | 2 | 1 | -12 | nt
CC(=O)OCCn1c2nc(=O)[nH]c(=O)c-2nc2cc(C)c(C)cc21 | ? | -56 | nt | nt | + | +
COc1ccc2c3c(cccc13)N(C)N=C2C | -9 | 21 | 97* | 42* | 37* | 21*
COc1ccc(C(=O)NNC(=O)Cc2nc3ccccc3n2C)cc1 | nt | nt | nt | 2 | -1 | nt
CN1C(=O)C(CC(=O)NCCc2ccccc2)N(NC(=O)c2ccc(Cl)cc2)C1=S (configuration not stated) | -1 | -3 | 4 | -5 | 8 | nt
Cn1c(=O)c2[nH]c(-c3ccccc3)c(O)c2n(C)c1=O | ? | 122* | + | + | + | +
COc1ccc(C(=O)NNC2=CC(=O)CC(C)(C)C2)cc1OC | -11 | -17 | 1 | 3 | 17* | 1
CC(C)c1ccccc1NC(=O)CNCCOc1ccccc1F | 2 | nt | 9 | 9 | -6 | nt
O=C(CCC1CCCC1)N1CCN(S(=O)(=O)c2ccc(Br)cc2)CC1 | nt | nt | 2 | 5 | 19* | -2
C=CCN1C(=O)c2cccc3c(Br)ccc(c23)C1=O | -3 | 2 | 7 | 0 | -8 | nt
O=C1CCNc2ccc(-c3ccccc3)cc21 | -67* | + | 15 | 8 | 73* | +
SMILES | MEX-5 binding | EBV gp42 inh | BCLXL inh | GLD-1 TGE inh | E coli Lon inh | eLon confirm
NC(=O)c1ccc(NCCc2cccs2)cc1 | nt | nt | nt | nt | 2 | nt
CCCN1CCN(S(=O)(=O)c2cn(C)nc2C)CC1 | -22 | nt | 66* | 27 | 22* | 14
Cc1cc(NC(=O)c2ccccc2F)nc2c1c(=O)oc1ccccc12 | -6 | -19 | 7 | -3 | 1 | nt
Cn1c(=O)c2[nH]c(-c3ccccc3Cl)c(O)c2n(C)c1=O | -13 | 65* | 115* | 152* | 139* | 13
Cc1n[nH]c(C)c1N1C(=O)c2cccc3c(N4CCCCCC4)ccc(c23)C1=O | -53* | 193* | + | + | 69* | -48
O=C(NNC(=O)c1ccccc1-n1cccc1)c1cncc(Br)c1 | nt | nt | nt | 7 | 38* | -55
CCc1nc2ccccc2n1CC(=O)Nc1cc(C)on1 | -1 | -6 | -1 | -2 | -3 | nt

High-throughput results deposited in PubChem BioAssay by several laboratories.
